Some test systems named below: NCI-H23 lung; NCI-H226 lung; NCI-H322M lung; HOP-62 NSCLC; NCI-H460 lung; HOP-92 NSCLC; NCI-H522 lung; A549/ATCC NSCLC; 786-0 renal; COLO 205 colon.
What all share (assay): NCI-60 one-dose screen, 48 h (100 = growth as untreated, 0 = no growth, -100 = all killed)
Common to all, as to conditions: 10 µM unless noted

Here are results for twelve compounds from PubChem BioAssay (NCI).

Structures are written as SMILES. This is part of a sample that, as a whole, favours compounds with a hit. Of some 83,000 tested, about 20% had one in any assay.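 Note: values are percent growth. 100 is the growth of untreated cells, values between 100 and 0 indicate rising inhibition; between -100 and 0 indicates cell death.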 A number with no mark means an inactive call. Calls of active or inactive are those of the source. How the source made its calls: active means growth percent below 10; inactive means the rest.

On to `O=C(Nc1ccccc1O)c1ccc(CNC(=O)c2ccsc2Nc2ccnc(C(F)(F)F)c2)cc1`, for which the growth is 13.5% with NCI-H23 lung; 38.3% in the test on NCI-H226 lung; 46.1% with NCI-H322M lung; 47.6% in the test with HOP-62 NSCLC; 26% with NCI-H460 lung; -2.27% (active) in the test on HOP-92 NSCLC. The growth in the test on NCI-H522 lung is -24% (active); in the test on A549/ATCC NSCLC, 27.6%; with 786-0 renal it was 42.8%; with COLO 205 colon, 47.3%.

`Cc1ccc(S(=O)(=O)N2CCC(=O)c3ccccc32)cc1`: the growth in the test with NCI-H23 lung is 85%; in the test with NCI-H226 lung, 93.9%; in the test with NCI-H322M lung it was 89.3%; in the test with HOP-62 NSCLC it was 80.8%; in the test on NCI-H460 lung, 86.5%; in the test on HOP-92 NSCLC it was 80.8%. Moreover, the growth was 84% in the test on NCI-H522 lung, 102% with A549/ATCC NSCLC, 93.7% in the test on 786-0 renal and 76.4% in the test with COLO 205 colon.

As for `COc1cc(OC)c2sc(-c3ccc(-n4cncc4-c4cc(OC)c(OC)c(OC)c4)cc3)nc2c1`, the growth was 54.5% with NCI-H23 lung; 52.7% in the test on NCI-H226 lung; 86.8% in the test on NCI-H322M lung; 79.6% with HOP-62 NSCLC; 46.2% with NCI-H460 lung; 14.8% with HOP-92 NSCLC. Further, the growth was 43.2% with NCI-H522 lung, 50.9% with A549/ATCC NSCLC, 67.2% with 786-0 renal and 44.5% in the test on COLO 205 colon.

Turning to `N#Cc1ccc(O)c(C2=NCC(Cc3ccccc3)O2)c1` (stereo not given), the growth was 54.5% in the test with NCI-H23 lung; 65.9% with NCI-H226 lung; 59.9% in the test on NCI-H322M lung; 24.1% with HOP-62 NSCLC; 23.5% in the test with NCI-H460 lung; 65% in the test on HOP-92 NSCLC. For the same compound, the growth in the test with NCI-H522 lung was -17.5% (active); with A549/ATCC NSCLC it was 35.8%; with 786-0 renal it was 38.7%; in the test on COLO 205 colon, 60.7%.

Consider `O=S1(=O)C=C(c2ccccc2)C(c2ccccc2)=C1`, for which the growth in the test with NCI-H23 lung is 60.1%; with NCI-H226 lung it was 44.7%; in the test on NCI-H322M lung, 90.8%; in the test with HOP-62 NSCLC, 54.3%; with NCI-H460 lung, 36.5%; with HOP-92 NSCLC, -1.68% (active). Also, the growth in the test with NCI-H522 lung was -70.7% (active); with A549/ATCC NSCLC, 70.9%; with 786-0 renal it was 3.9% (active); in the test with COLO 205 colon it was -88.5% (active).

`O=C(CCCCCCN1CC(=O)N2[C@H](c3ccc(Cl)cc3)c3[nH]c4ccccc4c3C[C@@H]2C1=O)NO`: the growth in the test on NCI-H23 lung is 60.2%; with NCI-H226 lung, 84.1%; in the test with NCI-H322M lung, 64.1%; in the test on HOP-62 NSCLC, 61.9%; with NCI-H460 lung, 54.2%; in the test with HOP-92 NSCLC it was 44.4%. For the same compound, the growth in the test on NCI-H522 lung was 32.8%; in the test on A549/ATCC NSCLC, 90.1%; in the test on 786-0 renal it was 92.9%; in the test on COLO 205 colon, 57.3%.

`O=C(NC(Cc1nnc2n(Cc3ccccc3)c(=O)c3c4c(sc3n12)CCCC4)c1ccccc1)c1ccccc1` (stereo not given): the growth in the test on NCI-H23 lung was 90.9%; in the test with NCI-H226 lung it was 113%; in the test on NCI-H322M lung, 93.3%; with HOP-62 NSCLC, 71.1%; in the test with NCI-H460 lung it was 94.4%; in the test on HOP-92 NSCLC, 74.6%. Further, the growth was 94.8% with NCI-H522 lung, 90.4% with A549/ATCC NSCLC, 81% with 786-0 renal and 107% in the test on COLO 205 colon.

With `COc1ccc(/C=C/C(=O)c2cc3c(N)c(C(=O)Nc4cccc(Cl)c4C)sc3nc2C)cc1`, the growth was 19.8% in the test on NCI-H23 lung; 34.8% with NCI-H226 lung; 33.1% in the test with NCI-H322M lung; 20.7% in the test on HOP-62 NSCLC; 0.238% (active) in the test with NCI-H460 lung; 39.2% in the test on HOP-92 NSCLC. For the same compound, the growth in the test on NCI-H522 lung is -8.5% (active); with A549/ATCC NSCLC it was 17.6%; in the test on 786-0 renal it was 4.44% (active); in the test on COLO 205 colon, -28.9% (active).

For `COC(=O)c1c2c(c(C)[n+]([O-])c1C)C(=O)C(NCc1cccc(Cl)c1)=CC2=O`, the growth with NCI-H23 lung is 14.7%; with NCI-H226 lung, 79.8%; with NCI-H322M lung it was 1.86% (active); in the test on HOP-62 NSCLC it was 41.6%; with NCI-H460 lung it was 10.1%; in the test on HOP-92 NSCLC, 38%. In addition, the growth in the test with NCI-H522 lung was -10.4% (active); in the test on A549/ATCC NSCLC, 6.34% (active); with 786-0 renal it was 39.5%; with COLO 205 colon, -50.3% (active).

Turning to `CCOC(=O)c1ccccc1-c1c2ccc(=[N+](C)C)cc-2oc2cc(N(C)C)ccc12`, the growth in the test on NCI-H23 lung was 93%; in the test with NCI-H226 lung, 19.5%; with NCI-H322M lung, 12.6%; in the test on HOP-62 NSCLC, 6.81% (active); in the test with NCI-H460 lung, 3.9% (active); in the test with HOP-92 NSCLC, -19.3% (active). For the same compound, the growth is 14.2% in the test on NCI-H522 lung, 12% in the test with A549/ATCC NSCLC, 20.5% in the test with 786-0 renal and -46.6% (active) with COLO 205 colon.

On to `O=c1c2c3c(sc2n2c(-c4cc(-c5ccccc5)no4)nnc2n1Cc1ccccc1)CCCC3`, for which the growth in the test on NCI-H23 lung was 86.4%; with NCI-H226 lung, 97.6%; in the test on NCI-H322M lung, 97.1%; with HOP-62 NSCLC it was 92.5%; with NCI-H460 lung, 86%; in the test with HOP-92 NSCLC, 76.5%. Also, the growth is 55.2% in the test with NCI-H522 lung, 49.9% with A549/ATCC NSCLC, 87.6% in the test with 786-0 renal and 96.4% in the test with COLO 205 colon.

As for `CCOC(=O)C(=CNc1cnc(Nc2ccc(N3CCOCC3)cc2)nc1Oc1ccc(OC)cc1)C(=O)OCC`, the growth in the test on NCI-H23 lung was 68.4%; in the test with NCI-H226 lung it was 70.3%; in the test on NCI-H322M lung it was 39.7%; in the test on HOP-62 NSCLC, 23.5%; in the test with NCI-H460 lung, 2.03% (active); with HOP-92 NSCLC, 30.3%. Also, the growth with NCI-H522 lung was 76.3%; in the test on A549/ATCC NSCLC, 22.2%; in the test on 786-0 renal, 30.8%; with COLO 205 colon, 65.9%.
